Hit rate of the full screen: of about 5,500 compounds, about 2,000 (36%) were called active. Not shown: some 18% with an inconclusive outcome. Rule as the data show it: active = normalized growth mostly below about 0.91 (no sharp cut-off); inconclusive = no clear call, values can overlap the other calls; inactive = mostly above about 0.92. Some of the results follow.
Assay: chemical genetic growth profiling, strain panel (AID 1159580);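 also: tested at 20 µM; growth read once vehicle control cultures reached saturation at 30 °C; 1 = growth at the plate median or of vehicle wells; lower values mean less growth of the strain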
Details: S. cerevisiae deletion strains, growth OD

Measured: normalized growth

CC(=O)Oc1ccc(Cl)c2cccnc12
active: locus YAL013W, strain DEP1, hits give low values 0.0553 | locus YAL021C, strain ccr4, hits give low values 0.069 | locus YAL026C, strain drs2, hits give low values 0.0608 | locus YAL030W, strain snc1, hits give low values 0.0564 | locus YBL061C, strain skt5, hits give low values 0.0591 | locus YBR009C, strain hhf1, hits give low values 0.0605 | locus YBR021W, strain FUR4, hits give low values 0.0898 | locus YBR023C, strain chs3, hits give low values 0.0596 | locus YBR171W, strain sec66, hits give low values 0.0822 | locus YBR229C, strain ROT2, hits give low values 0.0477 | locus YBR231C, strain swc5, hits give low values 0.0648 | locus YBR279W, strain paf1, hits give low values 0.0603 | locus YCL011C, strain gbp2, hits give low values 0.0571 | locus YCL016C, strain dcc1, hits give low values 0.0644 | locus YCL029C, strain bik1, hits give low values 0.0625 | locus YCL069W, strain vba3, hits give low values 0.0622 | locus YCR088W, strain abp1, hits give low values 0.0643 | locus YDL005C, strain med2, hits give low values 0.0757 | locus YDL035C, strain GPR1, hits give low values 0.0496 | locus YDL040C, strain nat1, hits give low values 0.0609 | locus YDL074C, strain BRE1, hits give low values 0.0748 | locus YDL101C, strain DUN1, hits give low values 0.0607 | locus YDL134C, strain PPH21, hits give low values 0.0511 | locus YDL185W, strain tfp1, hits give low values 0.0604 | locus YDL192W, strain arf1, hits give low values 0.0619 | locus YDR001C, strain nth1, hits give low values 0.064 | locus YDR069C, strain doa4, hits give low values 0.0614 | locus YDR101C, strain arx1, hits give low values 0.0604 | locus YDR137W, strain rgp1, hits give low values 0.0888 | locus YDR150W, strain NUM1, hits give low values 0.0581 | locus YDR159W, strain sac3, hits give low values 0.0841 | locus YDR162C, strain NBP2, hits give low values 0.0464 | locus YDR195W, strain ref2 0.118 | locus YDR297W, strain sur2, hits give low values 0.0582 | locus YDR318W, strain mcm21, hits give low values 0.064 | locus YDR334W, strain swr1, hits give low values 0.0646 | locus YDR335W, strain msn5, hits give low values 0.0695 | locus YDR388W, hits give low values 0.0563 | locus YDR392W, strain spt3, hits give low values 0.0734 | locus YDR502C, strain sam2, hits give low values 0.0661 | locus YEL003W, strain gim4, hits give low values 0.0532 | locus YEL037C, strain rad23, hits give low values 0.0595 | locus YEL061C, strain CIN8 (second series), hits give low values 0.0644 | locus YEL061C, strain CIN8, hits give low values 0.0486 | locus YER015W, strain faa2, hits give low values 0.0637 | locus YER016W, strain bim1, hits give low values 0.0578 | locus YER110C, hits give low values 0.0806 | locus YER111C, strain swi4, hits give low values 0.076 | locus YER155C, strain BEM2 (second series), hits give low values 0.094 | locus YER155C, strain BEM2, hits give low values 0.0723 | locus YER167W, strain BCK2, hits give low values 0.0497 | locus YFR010W, strain ubp6, hits give low values 0.0687 | locus YGL078C, strain dbp3, hits give low values 0.0682 | locus YGL086W, strain mad1, hits give low values 0.0595 | locus YGL167C, strain pmr1, hits give low values 0.0737 | locus YGL173C, strain kem1, hits give low values 0.0684 | locus YGL227W, strain vid30, hits give low values 0.0677 | locus YGL240W, strain doc1, hits give low values 0.0722 | locus YGL248W, strain PDE1, hits give low values 0.046 | locus YGL253W, strain hxk2, hits give low values 0.0586 | locus YGR078C, strain PAC10, hits give low values 0.0495 | locus YGR135W, strain pre9, hits give low values 0.0649 | locus YGR252W, strain gcn5, hits give low values 0.186 | locus YHR013C, strain ard1, hits give low values 0.104 | locus YHR027C, strain rpn1, hits give low values 0.0596 | locus YHR030C, strain SLT2, hits give low values 0.0501 | locus YHR079C, strain IRE1 (second series), hits give low values 0.0563 | locus YHR094C, strain hxt1, hits give low values 0.0602 | locus YHR129C, strain ARP1, hits give low values 0.056 | locus YHR142W, strain chs7, hits give low values 0.0762 | locus YHR200W, strain rpn10, hits give low values 0.0647 | locus YIL066C, strain RNR3, hits give low values 0.0516 | locus YIL073C, strain SPO22, hits give low values 0.118 | locus YIL125W, strain kgd1, hits give low values 0.0601 | locus YIR030C, strain dcg1, hits give low values 0.0565 | locus YJL092W, strain hpr5, hits give low values 0.0615 | locus YJL095W, strain BCK1 (second series), hits give low values 0.0566 | locus YJL095W, strain BCK1, hits give low values 0.0546 | locus YJL115W, strain asf1, hits give low values 0.0797 | locus YJL129C, strain trk1, hits give low values 0.0818 | locus YJL134W, strain LCB3, hits give low values 0.0495 | locus YJL154C, strain vps35, hits give low values 0.0615 | locus YJL164C, strain tpk1, hits give low values 0.0597 | locus YJL166W, strain qcr8, hits give low values 0.0614 | locus YJL168C, strain set2, hits give low values 0.062 | locus YJL187C, strain SWE1 (second series), hits give low values 0.0475

From PubChem BioAssay AID1159580 (chemical genetic matrix, 2015)
